# Laboratory results as given in PubChem BioAssay.
# Where “and” joins values, the source holds several entries; their conditions need not be identical. Equal values may be shown once. A number with no mark means an inactive call. Calls of active or inactive are those of the source.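 How the source made its calls: active means inhibition at or above 50% relative to wild type and mutant plate controls; inactive means inhibition below 50%.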
# Assay: inhibitors of Chlamydomonas gravitaxis, primary screen, whole organism, Chlamydomonas reinhardtii, WT vs cilia-less mutant, absorbance, 96-well (AID 463189);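 further: 0% = wild type cc124 cells in DMSO and 100% = ciliumless bld1 mutant cells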
# Conditions: OD600 absorbance, 2 days, at 10 µM, hits give high values
row,SMILES,inhibition
1,COc1cccc(OC)c1OCCNCC1COc2ccccc2O1 (stereo not given),0.114%
2,Cc1cc(O)c2c(c1)C(=O)c1cc(O)cc(O)c1C2=O,-10.7%
3,[Li+],-0.162%
4,NC1CONC1=O (stereo not given),8.19%
5,O=C1NC(=O)C(c2ccccc2[N+](=O)[O-])=C1Nc1ccc(O)c(Cl)c1,1.1%
6,CCn1cc(C(=O)O)c(=O)c2cc3c(cc21)OCO3,1.71%
7,Cc1cccc(C2CN(C)CCc3c2cc(O)c(O)c3Cl)c1 (stereo not given),3.56%
8,O=c1[nH]c(=O)n([C@H]2C[C@H](O)[C@@H](CO)O2)cc1/C=C/Br,6.74%
9,O=c1onc2cnc3ccccc3n12,3.46%
10,CC(C)C[C@H](N)CSSC[C@@H](N)CC(C)C,6.54%
11,NOCC(=O)O,-13.3%
12,CC(=O)N1CCN(c2ccc(OC[C@H]3CO[C@](Cn4ccnc4)(c4ccc(Cl)cc4Cl)O3)cc2)CC1,74.8% (active)
13,CC1(C)CCC=[N+]1[O-],0.394%
14,CCCCCC(O)c1cccc(OCc2ccc3ccccc3n2)c1 (stereo not given),3.99%
15,CN1C2CCC1CC(OC(=O)c1c[nH]c3ccccc13)C2 (stereo not given),11.2%
16,CC[C@H](NC(=O)c1c(C)c(-c2ccccc2)nc2ccccc12)c1ccccc1,9.84%
17,COC1=C(OC)C(=O)c2ccccc2C1=O,159% (active)
18,CCC(CO)Nc1nc(NCc2ccccc2)c2ncn(C(C)C)c2n1 (stereo not given),-6.72%
19,CN/C(=C\[N+](=O)[O-])NCCSCc1ccc(CN(C)C)o1,1.86%
20,C=CCN1CCc2c(cc(O)c(O)c2Br)[C@@H](c2ccccc2)C1,0.67%

row,SMILES,inhibition
1,CC(C)NCC(O)COc1cccc2ccccc12 (stereo not given),6.9%
2,CN=C(N)NCCC[C@H](N)C(=O)O,3.39%
3,N=C(N)SCCc1ccc(CCSC(=N)N)cc1,9.2%
4,CC1CN(S(=O)(=O)c2cccc3cnccc23)CCN1 (stereo not given),5.73%
5,C=Cc1c(C)c2cc3[nH]c(cc4nc(cc5nc(cc1[nH]2)C(C)=C5CCC(=O)O)C(CCC(=O)O)=C4C)c(C)c3C=C,9.54%
6,CSc1nc(N)c2ncn([C@@H]3O[C@H](COP(=O)(O)OP(=O)(O)OP(=O)(O)O)[C@H](O)C3O)c2n1 (stereo not given in full),-3.46%
7,O=S(=O)(O)C1CCNCC1,1.98%
8,N=C(N)c1ccccc1,7.5%
9,N=C(N)SCCc1cnc[nH]1,2%
10,C[N+](C)(C)CCOC(N)=O,7.07%
11,Cn1c(=O)c2c(ncn2C)n(C)c1=O,1.74%
12,CC(C)COCC(CN(Cc1ccccc1)c1ccccc1)N1CCCC1 (stereo not given),-3.6%
13,N[C@H](CCC(=O)NCS(=O)(=O)O)C(=O)O,4.82%
14,O=C(O)CCC/C=C\C[C@@H]1[C@@H](/C=C/[C@H](O)C2Cc3ccccc3C2)[C@@H](F)C[C@@H]1O,-14%
15,O=c1cc(N2CCOCC2)oc2c(-c3ccccc3)cccc12,15.7%
16,COc1ccccc1N1CCN(CCN(C(=O)C2CCCCC2)c2ccccn2)CC1,9.85%
17,Ic1ccc(N2CCN(Cc3c[nH]c4ncccc34)CC2)cc1,7.68%
18,CC(C)=CCC/C(C)=C/CC/C(C)=C/CSc1ccccc1C(=O)O,-8.73%
19,CC(C)(C)NCC(O)c1ccc(O)c(CO)c1 (stereo not given),2.6% and 2.52%
20,COc1cc(C(O)CO)ccc1OS(=O)(=O)O (stereo not given),-4.77%
